Results from the supplement of paper PMC4840960.
Where a name gives a salt, the structure may show the parent alone.

These molecules were tested on E18 rat cortical neuron-glia co-culture (assay: fiber score / MBP score (myelination specific beyond OL differentiation) (ratio); higher = more myelination-specific MBP alignment). Conditions: 1 µM; treatment time: 8 days (DIV5-DIV13).
In short: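 Fiber score divided by MBP score is the read-out; fiber score is continuous MBP fiber length per Olig2+ nucleus, and MBP score is thresholded MBP area × intensity per Olig2+ nucleus. Primary E18 rat cortical co-cultures were dissociated with papain and seeded at 20,000 cells/well on poly-d-lysine/laminin 96-well plates. Library compounds at 1 or 5 µM were given in myelination medium from DIV5 to DIV13, after which cells were fixed in 4 % paraformaldehyde, immunostained for MBP and Olig2 with DAPI, and imaged in four 10X fields per well in duplicate wells.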

SMILES | fiber score / MBP score
CC(=O)CC(c1ccccc1)c1c(O)c2ccccc2oc1=O (stereo not drawn) [Warfarin] | 0.617
CN(C)CC/C=C1/c2ccccc2COc2ccc(CC(=O)O)cc21 [Olopatadine] | 0.791
CCN1CCCC1CNC(=O)c1cc(S(N)(=O)=O)ccc1OC (stereo not drawn) [Sulpiride] | 0.858
C[C@]12CCC(=O)C=C1CC[C@@H]1[C@@H]2CC[C@@]2(C)[C@H]1CC[C@]2(O)C(=O)CO [Cortodoxone] | 0.514
CCOc1cc(N)c(Cl)cc1C(=O)NCC1CN(Cc2ccc(F)cc2)CCO1 (stereo not drawn) [Mosapride] | 0.736
COc1ccc(Cl)cc1C(=O)NCCc1ccc(S(=O)(=O)NC(=O)NC2CCCCC2)cc1 [Glyburide] | 1.07
Cc1ccc(N(CC2=NCCN2)c2cccc(O)c2)cc1 [Phentolamine] | 0.701
CC(=O)O[C@H]1C[C@@H]2CC[C@@H]3[C@H](CC[C@@]4(C)[C@H]3C[C@H]([N+]3(C)CCCCC3)[C@@H]4OC(C)=O)[C@@]2(C)C[C@@H]1N1CCCCC1 [Vecuronium Bromide] | 0.647
CC(=O)[C@@]1(O)CC[C@H]2[C@@H]3C[C@H](C)C4=CC(=O)C=C[C@]4(C)[C@@]3(F)[C@@H](O)C[C@@]21C [Fluorometholone] | 0.809
C[C@@](Cc1ccc(O)c(O)c1)(NN)C(=O)O [Carbidopa] | 0.917
CCCCC[C@H](O)/C=C/[C@H]1[C@H](O)CC(=O)[C@@H]1CCCCCCC(=O)O [Alprostadil] | 1.12
O=C1Nc2ccccc2/C1=C1/Nc2ccccc2C1=O [Indirubin] | 0.896
CCC1=C(C)CN(C(=O)NCCc2ccc(S(=O)(=O)NC(=O)N[C@H]3CC[C@H](C)CC3)cc2)C1=O [Glimepiride] | 1.06
COc1c2occc2cc2ccc(=O)oc12 [Methoxsalen] | 0.488
CNC(=C[N+](=O)[O-])NCCSCc1ccc(CN(C)C)o1 [Ranitidine] | 0.594
O=C1CC[C@@H](C(=O)N2CSC[C@H]2C(=O)O)N1 [Pidotimod] | 0.869
CN1CCC(=C2c3ccccc3CCc3sccc32)CC1 [Pizotyline] | 0.579
Cc1ccnc2c1NC(=O)c1cccnc1N2C1CC1 [Nevirapine] | 0.687
O=C(O)COCCN1CCN(C(c2ccccc2)c2ccc(Cl)cc2)CC1 (stereo not drawn) [Cetirizine] | 0.908
CC(C)/N=c1\cc2n(-c3ccc(Cl)cc3)c3ccccc3nc-2cc1Nc1ccc(Cl)cc1 [Clofazimine] | 0.742
CC1CCN(CCCC(=O)c2ccc(F)cc2)CC1 [Melperone hydrochloride] | 0.816
CCC(=O)O[C@@H]1CC(=O)O[C@H](C)C/C=C/C=C/[C@H](O)[C@H](C)C[C@H](CC=O)[C@H](O[C@@H]2O[C@H](C)[C@@H](O[C@H]3C[C@@](C)(O)[C@@H](OC(=O)CC)[C@H](C)O3)[C@H](N(C)C)[C@H]2O)[C@H]1OC [Midecamycin] | 0.757
CCN1CCN(c2cc3c(cc2F)c(=O)c(C(=O)O)cn3C2CC2)CC1 [Enrofloxacin] | 0.94
